# IDE exosite inh: insulin-degrading enzyme (human) exo-site inhibition | P14735 | purified IDE, FL-6b probe fluorescence polarization; hits give low values | z-score at 20 µM | 6.3% of 17,000 active;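 active = z-score of -3 or lower, meaning strong loss of probe binding signal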;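 also: His-tagged human IDE residues 42-1019 made in E. coli with 30 nM FL-6b probe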
# Target sequence (P14735 42-1019 limits assumed): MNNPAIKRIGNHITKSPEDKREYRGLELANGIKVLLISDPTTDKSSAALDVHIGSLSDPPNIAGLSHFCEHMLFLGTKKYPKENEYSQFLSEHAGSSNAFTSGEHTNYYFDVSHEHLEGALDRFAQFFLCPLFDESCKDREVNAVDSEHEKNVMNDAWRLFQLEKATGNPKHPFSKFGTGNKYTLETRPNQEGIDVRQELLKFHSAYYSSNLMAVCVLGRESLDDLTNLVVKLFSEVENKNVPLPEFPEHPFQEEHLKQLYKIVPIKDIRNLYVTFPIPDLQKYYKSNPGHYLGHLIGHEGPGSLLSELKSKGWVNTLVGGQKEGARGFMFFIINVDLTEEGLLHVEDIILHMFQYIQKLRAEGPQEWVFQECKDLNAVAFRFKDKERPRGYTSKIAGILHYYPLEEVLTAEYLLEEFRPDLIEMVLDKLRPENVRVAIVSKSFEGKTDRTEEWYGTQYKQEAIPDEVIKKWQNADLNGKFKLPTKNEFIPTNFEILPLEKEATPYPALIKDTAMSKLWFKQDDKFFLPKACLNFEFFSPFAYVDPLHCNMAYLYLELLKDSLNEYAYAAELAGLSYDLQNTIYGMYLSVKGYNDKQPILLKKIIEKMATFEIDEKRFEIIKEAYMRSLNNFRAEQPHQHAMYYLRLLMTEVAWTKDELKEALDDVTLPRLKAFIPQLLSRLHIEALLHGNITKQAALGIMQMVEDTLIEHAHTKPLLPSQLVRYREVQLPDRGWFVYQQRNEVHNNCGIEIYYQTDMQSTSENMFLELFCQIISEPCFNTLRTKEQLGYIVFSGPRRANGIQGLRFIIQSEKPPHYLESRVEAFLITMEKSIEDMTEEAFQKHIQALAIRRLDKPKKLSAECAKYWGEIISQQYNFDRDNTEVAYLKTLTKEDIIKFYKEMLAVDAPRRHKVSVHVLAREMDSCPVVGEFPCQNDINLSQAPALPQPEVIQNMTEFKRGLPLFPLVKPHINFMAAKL
# A number is an active result; – = inactive; ! = a repeat was not active. Only a selection was taken, and hits are over-represented in it overall.
SMILES,IDE exosite inh
COc1cccc(C#Cc2ccc([C@@H]3[C@H](CO)N4C(=O)CN(C(C)=O)C[C@@H]34)cc2)c1,-15
COc1ccc(NC(=O)N2CC(=O)N3[C@@H](CO)[C@H](c4ccc(/C=C/c5ccccc5)cc4)[C@@H]3C2)cc1,–
Cc1ccc(-c2ccc(C3[C@H]4CNC[C@@H]3N4S(=O)(=O)c3ccccc3)cc2)cc1 (stereo not given in full),–
CC(=O)N1CC(=O)N2[C@H](CO)[C@H](c3ccc(C#Cc4cccnc4)cc3)[C@H]2C1,–
CS(=O)(=O)N1CC(=O)N2[C@H](C1)[C@H](c1ccc(C#Cc3ccc(F)cc3)cc1)[C@@H]2CO,–
CC(C)CC#Cc1ccc([C@H]2[C@H]3CN(C(=O)Cc4ccccc4)CC(=O)N3[C@H]2CO)cc1,–
CCCC#Cc1ccc([C@@H]2[C@H]3CN(C(=O)Nc4ccc(F)cc4)CC(=O)N3[C@H]2CO)cc1,–
COc1ccccc1-c1ccc([C@H]2[C@@H](CO)N3CCCCN(S(=O)(=O)c4cn(C)cn4)C[C@@H]23)cc1,–
CCS(=O)(=O)N1CCCCN2[C@H](CO)[C@@H](c3ccc(-c4ccccc4C)cc3)[C@H]2C1,–
Cc1ccccc1-c1ccc([C@@H]2[C@@H](CO)N3CCCCN(S(=O)(=O)c4cn(C)cn4)C[C@H]23)cc1,–
Cc1ccccc1S(=O)(=O)N1CCCCN2[C@H](CO)[C@@H](c3ccc(-c4cccnc4)cc3)[C@@H]2C1,-12
C[C@@H]1COCn2nncc2CC[C@H](Cc2ccc(-c3ccccc3)cc2)C(=O)N1,–
Cc1ccccc1-c1ccc(C2[C@H]3CNC[C@@H]2N3S(=O)(=O)c2cccc(F)c2)cc1 (stereo not given in full),-3.39!
CC(C)NC(=O)N1CCCCN2[C@H](CO)[C@H](c3ccc(C#C[C@@H](C)O)cc3)[C@@H]2C1,–
C[C@@H]1CN([C@H](C)CO)C(=O)c2ccccc2-c2ccccc2CO[C@H]1CN(C)C(=O)Nc1ccc(-c2ccccc2)cc1,–
Cc1ccccc1-c1ccc(C2[C@H]3CNC[C@@H]2N3S(=O)(=O)c2ccc(F)cc2)cc1 (stereo not given in full),–
O=C(NC1CCCC1)N1CC(=O)N2[C@@H](CO)[C@H](c3ccc(/C=C/c4ccccc4)cc3)[C@@H]2C1,-6.5
CN(C)CC(=O)N1[C@@H](C#N)[C@H](c2ccc(-c3ccccc3F)cc2)[C@@H]1CO,-4.49
COc1cccc(-c2ccc([C@@H]3[C@@H](CO)N4C(=O)CN(C(=O)c5ccncc5)C[C@@H]34)cc2)c1,–
COc1cccc(CN2C[C@@H]3N[C@H](C2)C3c2ccc(-c3cccc(C#N)c3)cc2)c1 (stereo not given in full),–
CN(C)C(=O)c1cccc(-c2ccc([C@@H]3[C@@H](CO)N(C(=O)C4CCCCC4)[C@H]3C#N)cc2)c1,–
Cc1ccccc1S(=O)(=O)N1CCCCN2[C@H](CO)[C@@H](c3ccc(-c4cncnc4)cc3)[C@H]2C1,–
Cc1cccc(-c2ccc([C@@H]3[C@H](CO)N4CCCCN(S(=O)(=O)c5cccc(C)c5)C[C@@H]34)cc2)c1,–
CCCC#Cc1ccc([C@@H]2[C@H](CO)N3C(=O)CN(C(=O)c4ccncc4)C[C@@H]23)cc1,–
Cc1ccc(-c2ccccc2[C@H]2[C@@H](C#N)N(C(=O)Cc3cccnc3)[C@H]2CO)cc1,–
SMILES,IDE exosite inh
CC(C)(O)C#Cc1ccc([C@@H]2[C@H]3CN(C(=O)c4ccc(F)cc4)CCCCN3[C@H]2CO)cc1,–
COc1cccc(C#Cc2ccc([C@H]3[C@@H](CO)N4C(=O)CN(C(=O)c5ccncc5)C[C@H]34)cc2)c1,-8.4
O=C(C[C@@H]1C[C@@H]2c3cc(NS(=O)(=O)c4ccccc4)ccc3O[C@@H]2[C@H](CO)O1)NCC(F)(F)F,–
CCCNC(=O)N1CC(=O)N2[C@H](CO)[C@H](c3ccc(C#Cc4cccc(F)c4)cc3)[C@@H]2C1,-8.5
COc1cccc(S(=O)(=O)Nc2ccc3c(c2)C(=O)N(C)[C@H]2CC[C@@H](CC(=O)NCC4CCCCC4)O[C@H]2CO3)c1,–
CCC(=O)N1[C@H](CO)[C@@H](c2ccc(-c3cccc(F)c3)cc2)[C@H]1CNC(C)=O,–
O=C(NC[C@H]1N[C@H](CO)[C@@H]1c1ccc(-c2cncnc2)cc1)C1CCC1,–
COc1ccc(C#Cc2ccc([C@@H]3[C@@H](CO)N4CCCCN(C(=O)Nc5ccccc5F)C[C@@H]34)cc2)cc1,–
CS(=O)(=O)N1CC(=O)N2[C@@H](CO)[C@H](c3ccc(C#CCc4ccccc4)cc3)[C@@H]2C1,–
CCCC#Cc1ccc([C@@H]2[C@@H](CO)N3C(=O)CN(C(=O)c4cccc(F)c4)C[C@@H]23)cc1,–
O=C(c1ccc2c(c1)OCO2)N1CC(=O)N2[C@H](CO)[C@@H](c3ccc(C#Cc4ccccc4)cc3)[C@@H]2C1,–
O=C(CC1CC1)N1CC(=O)N2[C@@H](CO)[C@@H](c3ccc(C#Cc4ccccc4)cc3)[C@@H]2C1,-11
COc1cccc(-c2ccc([C@@H]3[C@@H](CO)N4CCCCN(Cc5cncnc5)C[C@H]34)cc2)c1,–
O=C(CN1CCOCC1)N1CC(=O)N2[C@H](CO)[C@@H](c3ccc(/C=C/c4ccccc4)cc3)[C@H]2C1,-5.99
Cc1cccc(-c2ccc([C@H]3[C@H](CO)N4C(=O)CN(C(=O)NC5CCCCC5)C[C@@H]34)cc2)c1,-16.3
CCS(=O)(=O)N1CC2(CN(C(=O)NC(C)C)[C@H](CO)c3c2c2ccc(OC)cc2n3C)C1,–
COc1cccc(C#Cc2ccc([C@H]3[C@@H](CO)N4C(=O)CN(C(C)=O)C[C@@H]34)cc2)c1,-5.05
OC[C@@H]1[C@H](c2ccc(-c3cccnc3)cc2)[C@H]2CN(CC3CC3)CCCCN12,–
C[C@@H]1CN([C@@H](C)CO)C(=O)c2cc(NC(=O)Nc3ccc4c(c3)OCO4)ccc2O[C@@H](C)CCCCO[C@@H]1CN(C)C(=O)CCCN(C)C,–
CO[C@H](CN(C)Cc1cc(F)ccc1F)[C@@H](C)CN([C@H](C)CO)S(=O)(=O)c1ccc(C)cc1,–
COc1ccc(-c2ccc([C@@H]3[C@@H](CO)N(C(=O)C4CCCCC4)[C@H]3C#N)cc2)cc1,–
CC(C)NC(=O)N1CCCCN2[C@H](CO)[C@@H](c3ccc(C#C[C@@H](C)O)cc3)[C@H]2C1,–
C[C@H](CO)N1C[C@H](C)[C@@H](CN(C)Cc2ccc3c(c2)OCO3)OCCCC[C@H](C)Oc2ccc(NS(=O)(=O)c3cn(C)cn3)cc2C1=O,–
CCC(=O)N1[C@H](CO)[C@@H](c2ccccc2-c2cccc(C)c2)[C@@H]1C#N,–
O=C1CN(S(=O)(=O)Cc2ccccc2)C[C@@H]2[C@@H](c3ccc(C#Cc4cccnc4)cc3)[C@@H](CO)N12,–
SMILES,IDE exosite inh
CC(C)CC#Cc1ccc([C@@H]2[C@H](CO)N3C(=O)CN(C(=O)Nc4ccc(F)cc4)C[C@@H]23)cc1,–
O=C(Nc1ccccc1)N1CCCCN2[C@H](C1)[C@H](c1ccc(C#Cc3ccccc3)cc1)[C@@H]2CO,–
CO[C@@H]1CN(C)C(=O)c2cc(NC(=O)Nc3cccc(Cl)c3)ccc2OC[C@H](C)N(C(=O)Nc2c(C)noc2C)C[C@@H]1C,–
CC(=O)N1CCCCN2[C@H](CO)[C@@H](c3ccc(C#Cc4ccccc4F)cc3)[C@@H]2C1,-7.52
COc1ccc2c3c(n(C)c2c1)[C@@H](CO)N(C)CC31CN(C(=O)C2CCC2)C1,–
Cc1ccccc1-c1ccc([C@H]2[C@@H](CO)N3CCCCN(S(C)(=O)=O)C[C@H]23)cc1,-7.7
CCC(=O)N(C[C@@H]1N[C@H](CO)[C@@H]1c1ccc(C#C[C@@H](C)O)cc1)C1CCCCC1,–
COCC(=O)Nc1ccc2c(c1)[C@@H]1C[C@H](CC(=O)N[C@H](C)c3ccccc3)O[C@H](CO)[C@@H]1O2,–
C[C@@H]1CN([C@H](C)CO)C(=O)c2cc(/C=C/c3ccccc3)cnc2O[C@@H]1CN(C)S(=O)(=O)c1ccccc1F,–

# Compound activity: PubChem BioAssay, Broad Institute
